Results published in PubChem BioAssay (NCATS).
Records with an inconclusive call do not appear. Active and inactive are the calls of the source. Unless noted, calls follow the shape of the dose curve; as a rule, active = well fitted curve in the direction sought with a large enough effect; inconclusive = small, poorly fitted or top-dose-only effect, or another doubt; inactive = no such curve, though single readings can be large; an effect the other way counts as inactive or inconclusive.

Columns and labels:
[1] = Confirmation and Secondary Assay for Modulators of Hemoglobin Beta Chain Splicing at IVS2 654 locus (AID 910);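 also: HeLa cells stably carrying EGFP split by mutant beta-globin IVS2-654 intron; per-well total GFP intensity by laser scanning cytometry after 2-day treatment; % of control where 0% means no effect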
Method in brief: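 Readout: per-well total peak green fluorescence (488 nm ex, 500–520 nm em) from objects 5–250 µm, reflecting correct splicing of an EGFP-654 reporter. Compounds were applied for 2 days at 37 °C to overnight-plated HeLa EGFP-654 cells; controls were DMSO and 500 nM IVS2-654 PNA.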

[2] = Confirmation and Secondary Assay for Modulators of Hemoglobin Beta Chain Splicing at IVS2 705 locus (AID 930);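 also: HeLa cells stably expressing the EGFP-705 splicing reporter; GFP fluorescence per well restored by corrected splicing of the IVS2-705 intron in EGFP; series mostly up to about 46 µM; % of control where 0% means no effect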
Method in brief: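 HeLa IVS2-705 EGFP reporter cells, 500/well, compound 2 d at 37C; correct splicing yields fluorescent EGFP. Control: 500 nM antisense PNA. Read-out: total peak GFP intensity.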

[3] = qHTS Assay for Identification of Small Molecule Antagonists for NFkB Signaling Pathway (AID 895; active = well fitted inhibition curve with a large enough effect in the signal ratio, with a control signal flat, not every such curve was filed as active; the % refers to the signal ratio; also: % is scaled to controls: 0 for no effect and ±100 for the full control effect)
Method in brief: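 Beta-lactamase reporter read-out (460 and 530 nm emission ratio, 405 nm excitation, 2 hrs substrate loading RT) after 5 hr stimulation with 10 pM TNF alpha in compound-treated NFkB-bla ME-180 cells in low-serum medium.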

[4] = biological target: Muscarinic acetylcholine receptor M1 (Rattus norvegicus) (UniProt P08482); assay: qHTS Assay for Antagonists of Acetylcholine Muscarinic M1 Receptor: Kinetic Measurement of Intracellular Calcium Response (AID 943);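 also: Fluo-4 calcium signal as peak divided by basal fluorescence over 4 min; series mostly up to about 35 µM; nearly all actives have a fitted effect of over 75% in size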
Method in brief: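 CHO cells stably expressing rat M1 were loaded with no-wash Fluo-4 dye for 1 h at 37C, pre-incubated 10 min with compound, then challenged with EC80 carbachol (100 nM final); kinetic calcium read 4 min, peak/basal ratio.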

[5] = biological target: Muscarinic acetylcholine receptor M1 (Rattus norvegicus) (UniProt P08482); assay: qHTS Assay for Antagonists of Acetylcholine Muscarinic M1 Receptor: Measurement of IP-One Response (AID 944); also: nearly all actives have a fitted effect of over 75% in size
Method in brief: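 CHO cells expressing rat M1 receptor, recovered overnight, were pre-incubated 10 min with compound, then stimulated 30 min with carbachol at EC80 (200 nM) in LiCl-containing buffer, pH 7.4. IP1 accumulation was read by HTRF (620/665 nm).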

[6] = biological target: Pyruvate kinase (Leishmania mexicana) (UniProt Q27686); assay: qHTS Validation Assay for Inhibitors of Leishmania Mexicana Pyruvate Kinase (AID 945);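 also: 0% = DMSO only neutral control wells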
Method in brief: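 Eight-point qHTS titrations; enzyme 0.2 nM LmPYK (E451W mutant); substrates 0.5 mM PEP, 0.1 mM ADP; 7 mM MgCl2; 1 h room temperature; PKLight luminescence normalized to neutral control.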

[7] = biological target: Pyruvate kinase PKM (Homo sapiens) (UniProt P14618); assay: qHTS Assay for Activators of Human Muscle Pyruvate Kinase (AID 954; active = well fitted curve in the direction sought with a large enough effect, not every such curve was filed as active;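 also: 0% = uninhibited enzyme and -100% = no enzyme or full thiadiazolimine inhibition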)
Method in brief: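 Purified human PKM2 (0.1 nM) with 0.5 mM PEP (Km) and 0.1 mM ADP in 50 mM imidazole pH 7.2, KCl, MgCl2, 1 h at room temperature; ATP formed read by coupled luciferase luminescence. Normalized to no-enzyme/110 uM thiadiazolimine inhibition; 0.3 nM enzyme column for activation.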

[8] = qHTS Assay for Identification of Small Molecule Agonists for Thrombopoietin (TPO) Signaling Pathway (AID 917); also: % is scaled to controls: 0 for no effect and ±100 for the full control effect
Method in brief: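 Activators of TPO signaling were sought in murine Ba/F3 cells transfected with the human receptor, using a luciferase gene driven by the Glycoprotein IIb promoter; 24-hr compound exposure at 37 C alongside 26 pM TPO, in IL-3-free medium.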

[9] = Cell Viability - LYMP2-001 (AID 921);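 also: series mostly up to about 92 µM; 0% = DMSO only and full inhibition = tetraoctylammonium bromide control wells; nearly all actives have a fitted effect of over 70% in size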
Method in brief: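 CellTiter-Glo luminescence (intracellular ATP) after 24 hr compound exposure at 37 C, 2500 lymphoblastoid cells/well in complete medium. AC50 fitted with standard Hill equation; tetraoctylammonium bromide positive control.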

[10] = MultiTox-Fluor Cytotoxicity Assay - LYMP1-001 - Dead Cells (AID 946);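 also: 0% = DMSO and 100% = tetraoctylammonium bromide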
Method in brief: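 LYMP1-001 lymphoblastoid cells (2500/well) treated 16 h at 37 C. Dead-cell protease cleavage of bis-AAF-R110 read at Ex/Em 485/520. Normalized to DMSO and 15 uM tetraoctylammonium bromide; AC50 from Hill fits.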

[11] = Cell Viability - LYMP1-002 - Assay at 16 hr (AID 948);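 also: 0% = DMSO alone and full effect = 92 µM tetraoctylammonium bromide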
Method in brief: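 LYMP1-002 human lymphoblastoid cells, 2500/well; 5 hr 37 C; cpd 16 hr 37 C; CellTiter-Glo 30 min RT; luminescence (ATP). Concentration-response, Hill-fit AC50. Pos ctrl tetraoctylammonium bromide.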

[12] = MultiTox-Fluor Cytotoxicity Assay - LYMP1-002 - Live Cells (AID 955); also: % is scaled to controls: 0 for no effect and ±100 for the full control effect
Method in brief: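 Human lymphoblastoid LYMP1-002 cells, 2500/well in complete medium, rested 5 hr at 37 C, then exposed to compounds for 16 hr at 37 C. Live-cell protease cleavage of GF-AFC read by fluorescence (Ex/Em 405/510) after 60 min at room temperature; AC50 from Hill fits.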

[13] = MultiTox-Fluor Cytotoxicity Assay - LYMP1-003 - Live Cells (AID 962);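 also: 0% = DMSO only and full loss = 92 µM tetraoctylammonium bromide; cytotoxic hits lower the live-cell protease signal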
Method in brief: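 LYMP1-003 human lymphoblastoid cells (2500/well) in complete medium were preincubated 5 hr at 37 C, then exposed to compounds for 16 hr at 37 C. Live-cell protease cleavage of GF-AFC read by fluorescence (Ex/Em 405/510); AC50 from Hill fits.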

[14] = Cell Viability - LYMP1-003 - Assay at 24 hr (AID 963);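 also: plate controls were DMSO only for no effect and tetraoctylammonium bromide positive control for full effect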
Method in brief: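 Human lymphoblastoid LYMP1-003 cells (2500/well) were rested 5 hr at 37 C, then exposed to compounds in complete medium for 24 hr at 37 C. Cellular ATP was quantified by CellTiter-Glo luminescence, and AC50 values came from Hill fits of concentration-response data.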

[15] = qHTS Assay for Identification of Small Molecule Agonists for Hypoxia Response Element Signaling Pathway (AID 914; active = well fitted activation curve with a large enough effect in the signal ratio, with a control signal flat, not every such curve was filed as active; the % refers to the signal ratio; also: % of control where 0% means no effect); conditions: ME-180 (cervical carcinoma) HRE-bla reporter, beta-lactamase ratio, CoCl2, 17 h; activation: hits give high values
Method in brief: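 HRE-bla ME-180 assay for agonist-like enhancement of an EC50 CoCl2 stimulus: 17 h at 37 degrees Celsius, CCF4 for 2.5 h, ratiometric 460/530 nm signal converted to %Activity and fitted to AC50.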

[16] = MultiTox-Fluor Cytotoxicity Assay - LYMP1-001 - Live Cells (AID 947);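 also: 0% = DMSO only and full inhibition = tetraoctylammonium bromide control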
[17] = Cell Viability - LYMP1-003 - Assay at 40 hr (AID 964); also: series mostly up to about 92 µM; % is scaled to controls: 0 for no effect and ±100 for the full control effect; nearly all actives have a fitted effect of over 60% in size
Method in brief: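 Human lymphoblastoid LYMP1-003 cells, 2500/well in complete medium, rested 5 hr at 37 C, then exposed to compounds for 40 hr at 37 C. Viability read as intracellular ATP by CellTiter-Glo luminescence; AC50 from Hill fits of concentration-response data.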

[18] = Cell Viability - LYMP2-003 (AID 965);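 also: cells exposed to compounds for 24 h before reading; 0% = DMSO only and full effect = 92 µM tetraoctylammonium bromide; nearly all actives have a fitted effect of over 50% in size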
Method in brief: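 CellTiter-Glo luminescence (cellular ATP) after 24 h compound exposure at 37 C in complete medium; 2500 cells/well, 5 h settling beforehand. Concentration-response fitted to standard Hill equation for AC50. Tetraoctylammonium bromide served as positive control.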

Chain of Muscarinic acetylcholine receptor M1 (Rattus norvegicus) (P08482 whole entry, looked up): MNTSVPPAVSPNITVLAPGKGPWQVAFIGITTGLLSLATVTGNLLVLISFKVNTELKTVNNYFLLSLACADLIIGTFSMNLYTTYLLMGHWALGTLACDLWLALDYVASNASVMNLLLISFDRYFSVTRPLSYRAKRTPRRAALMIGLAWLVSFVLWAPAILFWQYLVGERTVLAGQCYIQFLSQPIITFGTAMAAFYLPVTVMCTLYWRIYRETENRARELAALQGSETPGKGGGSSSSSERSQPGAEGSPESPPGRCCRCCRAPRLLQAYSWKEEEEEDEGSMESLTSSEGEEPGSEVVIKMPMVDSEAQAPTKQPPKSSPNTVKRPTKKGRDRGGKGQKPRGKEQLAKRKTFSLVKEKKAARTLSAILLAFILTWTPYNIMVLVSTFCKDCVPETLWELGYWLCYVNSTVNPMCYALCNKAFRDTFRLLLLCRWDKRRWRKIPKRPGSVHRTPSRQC
Chain of Pyruvate kinase PKM (Homo sapiens) (P14618 whole entry, looked up): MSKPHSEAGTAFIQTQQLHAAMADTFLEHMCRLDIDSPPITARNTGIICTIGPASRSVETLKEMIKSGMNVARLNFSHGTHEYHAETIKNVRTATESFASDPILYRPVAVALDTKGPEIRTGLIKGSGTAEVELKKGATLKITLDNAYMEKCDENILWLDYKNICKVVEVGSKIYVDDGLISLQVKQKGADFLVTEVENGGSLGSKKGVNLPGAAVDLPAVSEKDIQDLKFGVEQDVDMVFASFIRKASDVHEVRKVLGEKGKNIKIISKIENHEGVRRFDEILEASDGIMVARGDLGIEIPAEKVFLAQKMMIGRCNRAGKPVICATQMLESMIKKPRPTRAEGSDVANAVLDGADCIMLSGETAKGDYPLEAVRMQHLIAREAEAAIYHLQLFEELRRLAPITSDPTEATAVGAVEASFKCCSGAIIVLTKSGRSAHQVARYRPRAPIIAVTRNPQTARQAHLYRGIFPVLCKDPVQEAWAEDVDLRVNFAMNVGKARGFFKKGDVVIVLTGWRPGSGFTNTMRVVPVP
Chain of Pyruvate kinase (Leishmania mexicana) (Q27686 2-499 E452W): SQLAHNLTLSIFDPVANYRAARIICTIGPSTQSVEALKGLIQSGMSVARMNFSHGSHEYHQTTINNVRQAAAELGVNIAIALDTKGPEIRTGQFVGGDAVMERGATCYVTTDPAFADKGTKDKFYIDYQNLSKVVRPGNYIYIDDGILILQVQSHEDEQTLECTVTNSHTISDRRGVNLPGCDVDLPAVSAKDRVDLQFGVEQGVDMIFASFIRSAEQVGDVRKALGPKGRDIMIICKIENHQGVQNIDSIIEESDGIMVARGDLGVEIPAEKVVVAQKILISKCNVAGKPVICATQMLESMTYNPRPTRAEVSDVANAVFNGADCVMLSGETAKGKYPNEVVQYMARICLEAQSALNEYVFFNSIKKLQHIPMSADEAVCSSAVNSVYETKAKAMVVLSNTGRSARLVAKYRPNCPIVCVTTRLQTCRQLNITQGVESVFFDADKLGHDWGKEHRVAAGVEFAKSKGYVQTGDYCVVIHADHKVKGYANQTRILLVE

CC(=O)NO
inactive: outcome [1] | outcome [2]

NC(N)=NCc1cccc(I)c1
inactive: outcome [3] | outcome [4] | Potency [5] | outcome [6] | outcome [7]

CN1CCC(OC(c2ccccc2)c2ccccc2)CC1
inactive: outcome [1] | outcome [2]

CCN(CC)CCNc1ccc(CO)c2sc3ccccc3c(=O)c12
inactive: outcome [1] | outcome [2]

CCOC(=O)[C@H](CCc1ccccc1)N[C@@H](C)C(=O)N1[C@H](C(=O)O)C[C@H]2CCCC[C@@H]21
inactive: outcome [1] | outcome [2]

COc1ccc(-c2cc(C(F)F)nn2-c2ccc(S(N)(=O)=O)cc2)cc1F
inactive: outcome [1] | outcome [2]

COc1cc(N)c(Cl)cc1C(=O)NC1CCN(Cc2ccccc2)CC1
inactive: outcome [1] | outcome [2]

CN=C(N)NCCC[C@H](N)C(=O)O
inactive: outcome [3] | outcome [8] | outcome [4] | Potency [5] | outcome [6] | outcome [7]

Oc1ccc(Cl)cc1Cc1cc(Cl)ccc1O
inactive: outcome [1] | outcome [9] | outcome [2] | outcome [10] | outcome [11] | outcome [12] | outcome [13] | outcome [14]

c1ccc(CC2=NCCN2)cc1
inactive: outcome [1] | outcome [2]

CC(=O)NCCCCCC(=O)O
inactive: outcome [1] | outcome [2]

CCOc1ccc(NC(C)=O)cc1
inactive: outcome [1] | activation [15] 2% | outcome [9] | outcome [2] | outcome [10] | outcome [16] | outcome [11] | outcome [12] | outcome [13] | outcome [14] | outcome [17] | outcome [18]

Cc1cc(C)cc(OCC2CNC(=O)O2)c1 (stereo unspecified)
inactive: outcome [1] | outcome [2]

CCN(CC)CCOC(=O)C(Cc1cccc2ccccc12)CC1CCCO1 (stereo unspecified)
inactive: outcome [1] | outcome [2]

O=C1C(=O)c2ccccc2C(O)=C1C1CCC(c2ccc(Cl)cc2)CC1 (stereo unspecified)
inactive: outcome [1] | outcome [2]

COc1cc(NS(=O)(=O)c2ccc(N)cc2)ncn1
inactive: outcome [1] | outcome [2]

CCCN(CCC)S(=O)(=O)c1ccc(C(=O)O)cc1
inactive: outcome [1] | outcome [9] | outcome [2] | outcome [10] | outcome [16] | outcome [11] | outcome [12] | outcome [13] | outcome [14] | outcome [17] | outcome [18]

CC(C)NCC(O)c1ccc2ccccc2c1 (stereo unspecified)
inactive: outcome [1] | outcome [2]

COc1ccc(C(=O)c2ccccc2)c(O)c1
inactive: outcome [1] | outcome [9] | outcome [2] | outcome [10] | outcome [16] | outcome [11] | outcome [12] | outcome [13] | outcome [14] | outcome [17] | outcome [18]

NC(=O)c1ccccc1O
inactive: outcome [1] | outcome [9] | outcome [2] | outcome [10] | outcome [16] | outcome [11] | outcome [12] | outcome [13] | outcome [14] | outcome [17] | outcome [18]

CN(C)CCOC(c1ccc(Cl)cc1)c1ccccn1 (stereo unspecified)
inactive: outcome [1] | outcome [2]

Oc1c(Cl)cc(Cl)c(Cl)c1Cc1c(O)c(Cl)cc(Cl)c1Cl
inactive: outcome [1] | outcome [2] | outcome [11] | outcome [14]

NCCNc1cccc2ccccc12
inactive: outcome [10] | outcome [16] | outcome [11] | outcome [12] | outcome [13] | outcome [14] | outcome [17] | outcome [18]

CCN(CC)CCNC(=O)c1cc(Br)c(N)cc1OC
inactive: outcome [1] | outcome [2]
